A short description of assay [1]: Nuclear factor erythroid 2-related factor 2/antioxidant responsive element (Nrf2/ARE) small molecule agonists: luciferase reporter gene qHTS assay in human keratinocytes (AID 1919969). Further: nearly all actives have a fitted effect of over 35% in size.
The target in assay [2] is Gonadotropin-releasing hormone receptor (Homo sapiens) (UniProt P30968). The experiment in a line: Human gonadotropin-releasing hormone receptor (GnRHR) small molecule agonists, calcium flux assay in GnRHR-HEK293 cells (AID 1920063). Further: nearly all actives have a fitted effect of over 35% in size. Further: potency means the concentration at half of the fitted maximal effect. In short, it runs like this:
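Cells: HEK293 stably expressing human GnRHR. Steps: overnight (18 h) culture, 1 h calcium dye loading at 37 C, compound addition, kinetic fluorescence read at 480/540 nm. Each compound tested at 15 concentrations in triplicate.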
(In general: A change in cytosolic calcium serves as a functional read-out for many receptors and channels.)

Assay [3] concerns the target KiSS-1 receptor (Homo sapiens) (UniProt Q969F8). In words: Human kisspeptin (KISS1R) small molecule agonists, calcium flux assay in KISS1R-HEK293 cells (AID 1920064; active means well fitted activation curve with a large enough effect in the repeat runs). A digest of the protocol:
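Cells plated and incubated 18 h; dye added, 1 h at 37 C; compounds in DMSO pinned in; signal read at 480/540 nm every second for 3 min. Each compound tested at 15 concentrations in triplicate.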

A short description of assay [4]: G protein-coupled receptor (GPCR) small molecule agonists, calcium flux assay: HEK293 wild type cell line counter screen (AID 1920065). In short, it runs like this:
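Counter-screen of the Tox21 10K library for non-specific calcium release: dye-loaded cells received compounds in DMSO and were monitored by kinetic fluorescence (480/540 nm, 3 min). Fifteen concentrations, run in triplicate.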

The nature of assay [5]: p53 small molecule agonists, cell-based qHTS assay with human liver microsomes (AID 1963577). In short, it runs like this:
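Cells carrying a p53-responsive bla reporter were rested 5 h (37 C, 5% CO2) before compound transfer. Human liver microsomes plus NADPH, 0.5 mg/mL final apiece, supplied metabolism during the 16 h 37 C exposure.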
(In general: qHTS replaces the single test concentration by a dilution series.)

Assay [6] can be described thus: p53 small molecule agonists, cell-based qHTS assay with rat liver microsomes (AID 1963578). A digest of the protocol: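 Fluorescence from a beta-lactamase reporter under a p53 response element was measured after cells had been incubated 16 h at 37 C with test compound and rat liver microsomes plus NADPH (0.5 mg/mL final each).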
Assay [7] can be described thus: p53 small molecule agonists, cell-based qHTS assay with rat liver microsomes: qHTS cell viability counter screen (AID 1963580). Further: nearly all actives have a fitted effect of over 45% in size. A digest of the protocol:
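p53RE-bla HCT-116 cells (4,000/well) rested 5 h at 37 C, then given Tox21 compounds in DMSO with rat liver microsomes (0.5 mg/mL final) plus NADPH (0.5 mg/mL final) for 16 h at 37 C. Viability read by CellTiter-Glo luminescence after 30 min at room temperature.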

In assay [8] the target is 5-hydroxytryptamine receptor 2A (Homo sapiens) (UniProt P28223). The experiment in a line: 5-hydroxytryptamine receptor 2A (HTR2A) small molecule antagonists, cell-based qHTS assay (AID 1963586). Further: nearly all actives have a fitted effect of over 45% in size. Further: potency means the concentration at half of the fitted maximal effect. In short, it runs like this: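 Antagonist-mode intracellular calcium assay: DOI (4 nM) added after 5 min compound pre-incubation at room temperature to dye-loaded HTR2A-CHO cells. Fluorescence followed for 3 min, sampled every second.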
Chain of 5-hydroxytryptamine receptor 2A (Homo sapiens) (P28223 whole entry, looked up): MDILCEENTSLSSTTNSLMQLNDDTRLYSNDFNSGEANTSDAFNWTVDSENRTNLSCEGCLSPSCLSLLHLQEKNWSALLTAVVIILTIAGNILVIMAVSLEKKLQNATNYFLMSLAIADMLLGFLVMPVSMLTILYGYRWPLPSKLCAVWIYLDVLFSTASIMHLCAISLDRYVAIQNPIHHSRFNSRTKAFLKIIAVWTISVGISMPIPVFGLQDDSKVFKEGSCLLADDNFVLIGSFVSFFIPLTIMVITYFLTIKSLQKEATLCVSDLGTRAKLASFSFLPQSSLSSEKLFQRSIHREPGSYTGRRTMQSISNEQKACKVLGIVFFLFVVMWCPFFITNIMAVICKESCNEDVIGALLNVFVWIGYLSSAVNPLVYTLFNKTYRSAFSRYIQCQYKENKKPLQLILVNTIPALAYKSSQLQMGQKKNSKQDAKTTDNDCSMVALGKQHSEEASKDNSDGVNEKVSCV

Assay [9] has the same target. The experiment in a line: 5-hydroxytryptamine receptor 2A (HTR2A) small molecule agonists, cell-based qHTS assay (AID 1963587). Further: nearly all actives have a fitted effect of over 30% in size. Further: potency means the concentration at half of the fitted maximal effect. A digest of the protocol:
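HTR2A-CHO cells, plated 18 h at 37 C/5% CO2, dye-loaded 1 h at 37 C; compounds in DMSO added by pin tool (agonist mode). Intracellular calcium flux read as kinetic fluorescence on FDSS over 2 min at 1 s intervals.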

In assay [10] the target is Muscarinic acetylcholine receptor M1 (Homo sapiens) (UniProt P11229). The experiment in a line: Cholinergic receptor muscarinic 1 (CHRM1) small molecule antagonists, cell-based qHTS assay (AID 1963588). Further: nearly all actives have a fitted effect of over 40% in size. In short, it runs like this:
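CHRM1-CHO calcium-flux assay, antagonist mode. Cells were seeded 18 h, dye-loaded 1 h at 37 C and given compound for 5 min at RT, then acetylcholine was added at 50nM. FDSS fluorescence was read 3 min; 15 concentrations, three runs.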

The target of assay [11] is Beta-2 adrenergic receptor (Homo sapiens) (UniProt P07550). The experiment in a line: Adrenergic beta2 receptor (ADRB2) small molecule antagonists, cell-based qHTS assay (AID 1963592). Further: nearly all actives have a fitted effect of over 50% in size. Further: potency means the concentration at half of the fitted maximal effect. A digest of the protocol: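 Cells (CHO, stable ADRB2 overexpression) incubated 18-20hr at 37C; compounds added from DMSO; agonist mix (1nM isoproterenol, 100uM IBMX, 25uM Ro-20-1724) added; 0.5hr RT; d2-cAMP and anti-cAMP-cryptate added; 1hr RT; 665/615 nm read.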
Chain of Beta-2 adrenergic receptor (Homo sapiens) (P07550 whole entry, looked up): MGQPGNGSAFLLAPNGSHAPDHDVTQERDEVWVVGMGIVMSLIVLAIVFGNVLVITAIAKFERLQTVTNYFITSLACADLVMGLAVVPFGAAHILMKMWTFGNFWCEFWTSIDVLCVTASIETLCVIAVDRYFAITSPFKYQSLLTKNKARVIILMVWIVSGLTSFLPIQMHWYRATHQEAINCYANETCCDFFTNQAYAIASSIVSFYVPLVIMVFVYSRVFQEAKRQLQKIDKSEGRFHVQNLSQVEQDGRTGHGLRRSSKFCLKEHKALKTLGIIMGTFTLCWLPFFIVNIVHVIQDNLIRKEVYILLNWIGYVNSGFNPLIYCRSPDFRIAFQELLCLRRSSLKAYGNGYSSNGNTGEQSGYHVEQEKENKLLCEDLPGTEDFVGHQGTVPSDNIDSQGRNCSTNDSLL

The target of assay [12] is D(2) dopamine receptor (Homo sapiens) (UniProt P14416). In words: Dopamine D2 receptor (DRD2) small molecule agonists, cell-based qHTS assay (AID 1963594). Further: nearly all actives have a fitted effect of over 35% in size. A digest of the protocol:
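HEK293 cells stably expressing DRD2 were cultured 24 h at 37 C, then given Ro20-1724 (0.1 mM final) and compounds for 10 min at room temperature. NKH477 (200nM) was then added for 30 min. cAMP was read by HTRF.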

The target is the same in assay [13]. In words: Dopamine D2 receptor (DRD2) small molecule antagonists, cell-based qHTS assay (AID 1963595; active means well fitted inhibition curve with a large enough effect in the signal ratio in the repeat runs, with a control signal flat; the % refers to the signal ratio). In short, it runs like this:
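Antagonist mode in DRD2-HEK293 cells: after compound addition with 0.1 mM Ro20-1724, cells received quinpirole (12 nM) and NKH477 (200 nM) for 30 min at room temperature; HTRF cAMP read after 1 h detection.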

The nature of assay [14]: p53 small molecule agonists, cell-based qHTS assay (AID 1963582; active means well fitted activation curve with a large enough effect in the signal ratio in the repeat runs, not every such curve was filed as active; the % refers to the signal ratio). In short, it runs like this: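 Quantitative HTS in p53RE-bla cells: after a 5 h settling period, compounds delivered in DMSO were left on cells for 16 h at 37 C, and reporter induction was measured as fluorescence following 2 h substrate loading.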
For assay [15], the target named is Muscarinic acetylcholine receptor M1 (Homo sapiens) (UniProt P11229). The experiment in a line: Cholinergic receptor muscarinic 1 (CHRM1) small molecule agonists, cell-based qHTS assay (AID 1963589). Further: nearly all actives have a fitted effect of over 35% in size. In short, it runs like this: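 Agonist-mode qHTS in CHO cells stably carrying human muscarinic M1. Intracellular calcium is tracked by fluorescence every second after compound transfer; each compound runs at 15 concentrations in three independent runs.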
Chain of Muscarinic acetylcholine receptor M1 (Homo sapiens) (P11229 whole entry, looked up): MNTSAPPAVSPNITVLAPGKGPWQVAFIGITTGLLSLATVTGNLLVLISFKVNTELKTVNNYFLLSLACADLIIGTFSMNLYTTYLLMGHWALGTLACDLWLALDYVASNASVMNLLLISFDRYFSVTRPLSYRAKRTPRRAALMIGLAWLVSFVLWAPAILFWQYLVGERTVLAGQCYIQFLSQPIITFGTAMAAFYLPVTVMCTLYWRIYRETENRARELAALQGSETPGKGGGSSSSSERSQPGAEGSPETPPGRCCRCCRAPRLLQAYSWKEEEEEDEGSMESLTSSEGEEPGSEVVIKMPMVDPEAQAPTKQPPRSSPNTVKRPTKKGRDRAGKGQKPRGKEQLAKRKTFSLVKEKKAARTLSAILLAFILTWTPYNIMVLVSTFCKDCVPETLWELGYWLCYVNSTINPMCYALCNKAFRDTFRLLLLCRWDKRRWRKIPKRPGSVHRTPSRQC

Assay [16] concerns the target Beta-2 adrenergic receptor (Homo sapiens) (UniProt P07550). The experiment in a line: Adrenergic beta2 receptor (ADRB2) small molecule agonists, cell-based qHTS assay (AID 1963593).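 Further: CHO cells stably overexpressing human ADRB2.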 In short, it runs like this: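 CHO cells stably over-expressing ADRB2 were plated overnight at 37C, then dosed with compounds plus a stimulation mix containing 100uM IBMX and 25uM Ro-20-1724 for 0.5hr at room temperature. cAMP was measured by HTRF competition, 1hr.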

Assay [17] is described as follows: p53 small molecule agonists, cell-based qHTS assay with human liver microsomes: qHTS cell viability counter screen (AID 1963579). Further: nearly all actives have a fitted effect of over 45% in size. In short, it runs like this: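 Seed p53RE-bla cells at 4,000 per well; incubate 5 h at 37 C; add compound, human liver microsomes and NADPH; incubate 16 h at 37 C; add CellTiter-Glo; after 30 min at room temperature, read luminescence.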

The nature of assay [18]: p53 small molecule agonists, cell-based qHTS assay: qHTS cell viability counter screen (AID 1963581). Further: nearly all actives have a fitted effect of over 45% in size. In short, it runs like this:
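Cells: HCT-116 with p53 response element-driven beta-lactamase. Treatment: 16 h, 37 C, compounds in DMSO. Read: CellTiter-Glo luminescence after 30 min RT.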

Assay [19] can be described thus: cAMP Responsive Elements (CRE) small molecule agonists, cell-based qHTS assay (AID 1963590). A digest of the protocol:
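Agonist mode qHTS in CRE-bla HEK 293T cells: compounds dosed from DMSO for 3 h at 37 C/5% CO2, followed by LiveBLAzer B/G FRET substrate for 2 h at room temperature.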

Assay [20] in a line: cAMP Responsive Elements (CRE) small molecule antagonists, cell-based qHTS assay (AID 1963591; active means well fitted inhibition curve with a large enough effect in the signal ratio in the repeat runs, not every such curve was filed as active; the % refers to the signal ratio). A digest of the protocol:
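Antagonist mode: test compounds are co-incubated with the adenylyl cyclase activator NKH477 (0.25 uM final) on CRE-bla HEK293T cells for 3 h at 37 °C, followed by LiveBLAzer substrate loading.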

Inconclusive results are not listed. Activity calls are given as the source filed them. Unless noted, the call rests on the fitted dose curve.

Chain of KiSS-1 receptor (Homo sapiens) (Q969F8 whole entry, looked up): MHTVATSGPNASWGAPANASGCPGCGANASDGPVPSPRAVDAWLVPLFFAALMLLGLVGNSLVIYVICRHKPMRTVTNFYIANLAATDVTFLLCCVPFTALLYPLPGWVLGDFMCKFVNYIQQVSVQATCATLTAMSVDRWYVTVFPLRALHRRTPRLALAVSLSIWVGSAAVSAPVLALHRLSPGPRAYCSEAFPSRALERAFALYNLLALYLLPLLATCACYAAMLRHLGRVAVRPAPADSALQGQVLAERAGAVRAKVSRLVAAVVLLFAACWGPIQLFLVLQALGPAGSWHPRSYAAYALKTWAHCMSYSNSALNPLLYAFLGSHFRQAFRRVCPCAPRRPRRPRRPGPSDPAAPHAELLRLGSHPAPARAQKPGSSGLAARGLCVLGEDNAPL
Chain of D(2) dopamine receptor (Homo sapiens) (P14416 whole entry, looked up): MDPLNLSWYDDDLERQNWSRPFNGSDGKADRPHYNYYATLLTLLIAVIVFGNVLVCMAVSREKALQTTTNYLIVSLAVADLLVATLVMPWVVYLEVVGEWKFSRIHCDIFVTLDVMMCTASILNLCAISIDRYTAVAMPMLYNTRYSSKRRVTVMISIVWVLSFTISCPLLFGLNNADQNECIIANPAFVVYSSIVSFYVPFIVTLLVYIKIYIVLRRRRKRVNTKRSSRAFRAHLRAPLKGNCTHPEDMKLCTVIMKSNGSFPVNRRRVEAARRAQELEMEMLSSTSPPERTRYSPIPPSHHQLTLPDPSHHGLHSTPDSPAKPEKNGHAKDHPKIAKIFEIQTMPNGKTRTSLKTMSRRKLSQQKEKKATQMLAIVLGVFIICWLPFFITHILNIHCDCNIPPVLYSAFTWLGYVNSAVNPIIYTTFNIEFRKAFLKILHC
Chain of Gonadotropin-releasing hormone receptor (Homo sapiens) (P30968 whole entry, looked up): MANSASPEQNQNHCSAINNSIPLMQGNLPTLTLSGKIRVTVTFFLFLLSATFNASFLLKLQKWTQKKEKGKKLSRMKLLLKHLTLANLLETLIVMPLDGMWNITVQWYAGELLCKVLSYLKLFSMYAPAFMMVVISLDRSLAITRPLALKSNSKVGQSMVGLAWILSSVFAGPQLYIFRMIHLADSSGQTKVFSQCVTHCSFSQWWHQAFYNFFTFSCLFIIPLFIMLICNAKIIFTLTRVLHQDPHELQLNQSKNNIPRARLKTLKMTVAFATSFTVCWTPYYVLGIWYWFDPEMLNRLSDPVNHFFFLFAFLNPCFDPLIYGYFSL

For the molecule `Cc1cc(C)c(C(=O)P(=O)(c2ccccc2)c2ccccc2)c(C)c1`, the Potency result in [1], in assay [2], in assay [3], in [4], in assay [5] and in [6] was “inactive” each time. Besides, the Potency entry in [7], in assay [10], in [11], in [12] and in assay [13] was “inactive” throughout. For the same molecule, the Potency in [8] was 10.6 µM (active); in assay [9], 24.5 µM (active).
Take `CC(C)C1CCC(Cc2ccc(Cl)cc2)C1(O)Cn1cncn1` (stereo not drawn): the Potency result in [1], in assay [2], in assay [3], in assay [4], in assay [5] and in assay [6] was “inactive” each time. For the same molecule, the Potency result in assay [14], in [15] and in assay [12] was “inactive” each time. The Potency in assay [8] was 37.1 µM (active); in assay [11] it was 30.3 µM (active).
For `Nc1ccccc1C(=O)OC/C=C/c1ccccc1`, the Potency result in assay [1], in assay [2], in assay [3], in assay [4], in assay [6] and in [7] was “inactive” throughout. In addition, the Potency entry in assay [14], in assay [8], in [9], in assay [15], in assay [11] and in assay [12] was “inactive” throughout. For the same molecule, the Potency result in [13] was “inactive”.
Turning to `Cc1cc(C(C)(C)c2cc(C)c(O)c(C)c2)cc(C)c1O`, the Potency result in assay [1], in assay [3], in assay [4], in [5], in [6] and in assay [10] was “inactive” in each case. Besides, the Potency result in [16] and in assay [12] was “inactive” each time. For the same molecule, the Potency in assay [2] is 33.5 µM (active); in assay [9], 23.7 µM (active).
Regarding `O=C(Nc1ccccc1)c1ccccc1I`, the Potency result in assay [1], in assay [2], in assay [3], in assay [4], in [17] and in assay [7] was “inactive” throughout. In addition, the Potency result in [18], in [8], in [9], in [10], in assay [15] and in [19] was “inactive” each time. Moreover, the Potency entry in [20], in [11], in [12] and in [13] was “inactive” in each case.
Take `CCOC(=O)Cc1ccccc1`: the Potency result in assay [1], in assay [2], in assay [3], in assay [4], in assay [17] and in assay [7] was “inactive” each time. Moreover, the Potency result in assay [18], in assay [8], in assay [9], in [10], in assay [15] and in assay [19] was “inactive” throughout. In addition, the Potency entry in [20], in [11], in assay [12] and in assay [13] was “inactive” in each case.
`O=[N+]([O-])c1cc(C(F)(F)F)cc([N+](=O)[O-])c1Cl`: the Potency result in assay [1], in assay [2], in [3], in assay [4], in [17] and in assay [7] was “inactive” in each case. The Potency result in [8], in [9], in [10], in assay [15], in [20] and in assay [11] was “inactive” throughout. Besides, the Potency result in assay [12] and in assay [13] was “inactive” throughout.
